Bioassay records as filed in PubChem.
PAFAH2 FP inh: PAFAH2 enzyme inhibitors, primary screen, biochemical, fluorescence polarization, human; Platelet-activating factor acetylhydrolase 2, cytoplasmic (Homo sapiens), Q99487; recombinant PAFAH2, FP-rhodamine activity probe; inhibition, % at 3.39 µM; actives 0.99% (n = 340,000);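 active means inhibition above the mean over all tested compounds plus 3 SD, cut at about 30% in these data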;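 further: inhibitors block probe labeling of enzyme so polarization drops; 0% = enzyme with DMSO and 100% = wells lacking PAFAH2 protein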
PAFAH1B3 FP inh: PAFAH1B3 enzyme inhibitors, primary screen, biochemical, fluorescence polarization, human; actives 0.28% (n = 340,000); inhibition, % at 3.39 µM; recombinant PAFAH1B3, FP-rhodamine probe;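 active means inhibition above the screen-wide average of all tested compounds plus 3 SD, cut at about 25% in these data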;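 further: 0% = enzyme with DMSO only and 100% = wells lacking PAFAH1B3 protein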
Fam108B inh: mouse Fam108B serine hydrolase inhibitors, primary screen, counter-screen for RBBP9 inhibitor project, biochemical, fluorescence polarization; recombinant Fam108B, FP-Rh probe fluorescence polarization; actives 0.33% (n = 300,000); inhibition, % at 9.51 µM;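 active means inhibition above the screen mean inhibition plus 3 SD, computed separately per campaign, cut at about 18% in these data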;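 further: inhibitors lower polarization as less probe binds the enzyme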
pPAFAH FP inh: pPAFAH enzyme inhibitors, primary screen, biochemical, fluorescence polarization, human. Platelet-activating factor acetylhydrolase (Homo sapiens), Q13093. recombinant pPAFAH, FP-rhodamine probe fluorescence polarization. inhibition, % at 3.39 µM. actives 1.5% (n = 330,000). AID 463082, 2010;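 active means inhibition above the mean inhibition across the screen plus 3 SD, cut at about 25% in these data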;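 further: inhibitors block binding of the rhodamine activity-based probe so polarization drops; 0% = enzyme with DMSO and 100% = wells lacking pPAFAH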
Target sequence (Q13093 whole entry, looked up): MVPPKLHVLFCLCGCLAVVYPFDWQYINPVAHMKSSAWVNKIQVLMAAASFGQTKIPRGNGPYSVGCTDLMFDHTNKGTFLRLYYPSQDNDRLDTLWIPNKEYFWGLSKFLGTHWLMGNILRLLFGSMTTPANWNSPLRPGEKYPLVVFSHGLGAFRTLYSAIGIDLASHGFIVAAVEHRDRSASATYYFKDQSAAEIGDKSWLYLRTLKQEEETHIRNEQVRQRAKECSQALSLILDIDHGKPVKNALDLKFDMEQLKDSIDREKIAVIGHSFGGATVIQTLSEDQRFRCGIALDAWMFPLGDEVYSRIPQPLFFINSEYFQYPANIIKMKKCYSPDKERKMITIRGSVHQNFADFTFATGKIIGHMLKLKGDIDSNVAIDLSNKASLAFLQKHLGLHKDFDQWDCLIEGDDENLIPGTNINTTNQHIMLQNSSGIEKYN
PAFAH1B2 FP inh: PAFAH1B2 enzyme inhibitors, primary screen, biochemical, fluorescence polarization, human; Platelet-activating factor acetylhydrolase IB subunit alpha2 (Homo sapiens), P68402; recombinant PAFAH1B2, FP-rhodamine activity probe; inhibition, % at 3.39 µM; actives 1.2% (n = 340,000);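 active means inhibition above the mean of all tested compounds plus 3 SD, cut at about 24% in these data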;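 further: 0% = enzyme with DMSO and 100% = wells lacking PAFAH1B2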
PME-1 inh: PME-1 inhibitors via competitive probe labeling, primary screen, biochemical, fluorescence polarization, FP-Rh probe, HTS; Protein phosphatase methylesterase 1 (Homo sapiens), Q9Y570; inhibition, % at 5.9 µM; recombinant PME-1; AID 2130, 2009; actives 0.53% (n = 320,000);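 active means inhibition above the campaign mean of all compounds plus 3 SD, cut at about 26% in these data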;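 further: competitive labeling of PME-1 active site by serine hydrolase directed probe; 0% = PME-1 with DMSO and 100% = wells lacking PME-1 enzyme; inhibitors block probe labeling so polarization falls and inhibition rises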
Fam108b confirm: mouse Fam108b serine hydrolase inhibitors, confirmation, counter-screen for RBBP9 inhibitor project, biochemical, fluorescence polarization, triplicate; actives 44% (n = 930); recombinant Fam108b, FP-Rh probe fluorescence polarization; inhibition, % at 9.51 µM; shares compounds with Fam108B inh;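 active means inhibition above a limit from the primary screen, the mean over all compounds plus 3 SD, cut at about 19% in these data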;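 further: 0% = median of active Fam108b wells and 100% = catalytically dead S170A mutant; inhibitors free the probe so polarization falls as inhibition rises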
Fam108b ABPP HTS: inhibition of mouse Fam108b by HTS hits, late-stage follow-up, biochemical, gel-based ABPP, soluble recombinant form. shares compounds with Fam108B inh. fluorophosphonate probe. inhibition, % at 20 µM. actives 44% (n = 260). AID 588649, 2011; in the data active means inhibition above about 40%
* marks the source's active call; other numbers are inactive results; x = not tested or not shown. Compounds with a hit are over-represented: about 2.8% of the library has one in this group of screens.

SMILES | PAFAH2 FP inh | PAFAH1B3 FP inh | Fam108B inh | pPAFAH FP inh | PAFAH1B2 FP inh | PME-1 inh | Fam108b confirm | others
CC(=O)Nc1ccc(N=Cc2c(O)c(C(=O)Nc3ccccc3)cc3ccccc23)cc1 | x | x | 21.8* | 11.2 | x | 3.1 | 14.0
COc1ccc(Nc2nc(-c3cccs3)nc3ccccc23)cc1 | -7.0 | 15.9 | 28.2* | 12.4 | 11.9 | 18.2 | -10.9
CC(C)(C)c1nc2scc(-c3cccs3)c2c(=O)o1 | 1.1 | 0.9 | 54.9* | -0.4 | 4.5 | -3.6 | 106.1* | Fam108b ABPP HTS=85.0*
N=c1oc2cc(O)ccc2cc1C(=O)Nc1ccc(Cl)cc1 | 16.2 | 3.8 | 21.9* | 2.4 | 3.4 | 2.8 | -4.8
Brc1ccc(C2=Nc3cccc4cccc(c34)N2)o1 | -11.0 | 13.4 | 19.5* | 13.5 | 1.3 | 2.8 | 12.1
Cc1nn(-c2ccccc2)nc1C(=O)Oc1cc(C(F)(F)F)nn1-c1ccccc1 | 0.1 | 7.5 | 0.5 | 11.4 | 4.1 | 1.1 | x
O=C(NNC(=O)c1ccc(-c2ccccc2)cc1)Nc1ccc(F)cc1F | -6.6 | 3.9 | -5.7 | -4.5 | -0.7 | -2.9 | x
O=C(COC(=O)c1cc(S(=O)(=O)N2CCOCC2)ccc1F)Nc1ccc(Cl)cn1 | -9.6 | -3.4 | x | -0.9 | 1.6 | -3.5 | x
COc1cc(/C=C2/C(=O)c3cccc([N+](=O)[O-])c3C2=O)c(Br)cc1O | 39.6* | 40.4* | 26.7* | 32.0* | 16.5 | 31.7* | 40.1* | Fam108b ABPP HTS=45.0*
Nc1ccc(N2CCCCC2)c2nonc12 | 3.9 | 10.3 | 66.6* | 1.8 | 4.3 | 33.9* | -3.7
Nc1c(N2CCCC2)cc(Cl)c2nonc12 | 35.1* | 65.7* | 54.3* | 14.9 | 13.2 | 31.3* | 42.3* | Fam108b ABPP HTS=0.0
COC(=O)C(CC(C)C)NC(=O)CSc1nc(-c2ccccc2)c(C#N)c(=O)[nH]1 (centres undefined) | 3.3 | 6.2 | 0.6 | 5.3 | 9.5 | -1.4 | x
Cc1cccc(N2N=C(C(=O)O)CCC2=O)c1 | -0.9 | 2.4 | 1.2 | 3.7 | -6.3 | -3.0 | x
O=C(COC(=O)C1CCC1)Nc1cccc(Cl)c1 | 3.0 | -1.6 | -0.5 | 0.4 | 0.0 | -1.5 | x
CC(C)(C)c1nc2scc(-c3ccc(Cl)cc3)c2c(=O)o1 | 0.7 | 3.6 | 20.8* | -0.6 | 2.4 | -4.1 | 19.4*
Cc1ccc(S(=O)(=O)N2CC(C)C(=O)CC2C)cc1 (centres undefined) | 12.0 | 7.3 | 5.7 | -0.8 | -3.9 | 5.6 | x
C/C=C(\C)C(=O)NCCN1C2=NC[C@H](C(C)C)N2C[C@@H]1Cc1ccc(OC)cc1 | -1.9 | 0.6 | 20.8* | 5.3 | 3.9 | 3.7 | -7.2
C1=C(CCNc2ncnc3c2[nH]c2ccccc23)CCCC1 | 3.9 | 10.7 | 21.0* | 7.2 | 7.9 | 45.1* | 7.6
Cc1sc2nc(SCC(=O)Nc3ccc(S(N)(=O)=O)cc3)[nH]c(=O)c2c1C | 14.8 | 6.9 | 1.5 | 11.7 | 3.1 | 0.7 | x
COc1ccccc1NC(=O)CCCCCN1C(=O)c2cccc([N+](=O)[O-])c2C1=O | 4.1 | -7.1 | 0.0 | 1.8 | 1.5 | -0.3 | x
O=C(CSc1ccc(-c2ccco2)nn1)NCc1ccccc1Cl | 2.0 | -2.5 | 21.5* | 8.1 | 3.3 | 16.7 | 5.6
O=C(O)c1ccccc1N=Nc1c(O)[nH]c2ccc([N+](=O)[O-])cc12 | 36.9* | 17.8 | 20.6* | 20.6 | 8.6 | 6.9 | 13.5
O=C(CCc1nc2sc3c(c2c(=O)[nH]1)CCCC3)N1CCN(c2ccccc2)CC1 | 5.1 | -6.6 | 1.0 | 2.4 | 11.9 | 0.7 | x
CCCCn1c(N)c(N(CC(C)C)C(=O)C2CCN(S(=O)(=O)c3ccc(OCC)cc3)CC2)c(=O)[nH]c1=O | 1.2 | -12.6 | 2.6 | -4.2 | -6.0 | 0.2 | x
O=C(CNc1n[nH]c(=O)[nH]c1=O)N/N=C/C=C/c1ccccc1 | -1.4 | 7.8 | 2.7 | -1.1 | 4.1 | 2.0 | x
